This passage reports growth inhibition results from PubChem BioAssay (NCI).

About 79,000 compounds went through this panel and 15% of them were active in at least one assay; those are over-represented in the sample as a whole. Unmarked numbers belong to inactive results. The source made the active and inactive calls. No stated cut-off is given here; in the data, active means growth inhibition above about 70%; inactive means the rest.

The nature of experiment [1]: NCI Yeast Anticancer Drug Screen. Data for the rad50 strain (AID 155).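 Further: 0% = growth of vehicle-only cultures of the same strain.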 The following applies: S. cerevisiae rad50 strain growth inhibition; at 50.0 µM; hits give high values. The method, boiled down: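 Yeast carrying a defined DNA repair defect were exposed to test compounds, and growth was compared with vehicle-treated controls to give percent inhibition.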
A short description of experiment [2]: NCI Yeast Anticancer Drug Screen. Data for the mec2-1 strain (AID 157). Particulars: S. cerevisiae mec2-1 strain, at 50.0 µM, hits give high values. The method in brief:
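Cells of the genetically defined mec2-1 yeast strain are incubated with test compound. Inhibition of growth is calculated against vehicle-treated controls.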

A short description of experiment [3]: NCI Yeast Anticancer Drug Screen. Data for the sgs1 mgt1 strain (AID 161).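 Further: 0% = growth of cultures given vehicle only.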 Particulars: S. cerevisiae sgs1 mgt1 strain, at 50.0 µM, hits give high values. The method in brief:
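Genetically altered yeast, compound exposure, growth inhibition relative to vehicle.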

Experiment [4] can be described thus: NCI Yeast Anticancer Drug Screen. Data for the cln2 rad14 strain (AID 165).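 Further: 0% = growth equal to vehicle treated cultures.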 The following applies: S. cerevisiae cln2 rad14 strain, at 50.0 µM, hits give high values. The method in brief:
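The screen exposed genetically defined yeast (cln2 rad14) to test compounds and scored growth inhibition relative to vehicle-treated controls.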

Experiment [5] in a line: NCI Yeast Anticancer Drug Screen. Data for the bub3 strain (AID 167). The following applies: S. cerevisiae bub3 mutant strain, at 50.0 µM, hits give high values. The method, boiled down: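 Compounds were applied to a genetically altered yeast strain carrying a cell-cycle control defect. Growth inhibition was scored against vehicle-treated controls.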
Experiment [6] in a line: NCI Yeast Anticancer Drug Screen. Data for the mlh1 rad18 strain (AID 175). The following applies: S. cerevisiae mlh1 rad18 strain growth inhibition; at 50.0 µM; hits give high values. The method, boiled down: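 Compound-treated yeast growth, normalised to vehicle controls. Strain bears defined DNA repair mutations.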

Take `CCC(/C=C/c1ccccc1)=N\NC(=O)c1ccc(C)cc1`: the growth inhibition is 9.4% in experiment [1]; 10.7% in experiment [2]; 11.7% in experiment [3]; -4.05% in experiment [4]; 15.5% in experiment [5]; 5.25% in experiment [6].
As to `O=C1CN(CCCO)CC(=O)N2Cc3ccccc3CN12`, the growth inhibition was -8.95% in experiment [1]; 4.55% in experiment [2]; -18.7% in experiment [3]; -10% in experiment [4]; -6.85% in experiment [5]; -11.3% in experiment [6].
In the case of `COc1c2c(c(OC)c3c(=O)c4ccccc4[nH]c13)OCO2`, the growth inhibition was 12.6% in experiment [1]; -8.85% in experiment [2]; 26.9% in experiment [3]; -2.25% in experiment [4]; 18.2% in experiment [5]; 22.9% in experiment [6].
Take `COc1ccc(CNc2ncccn2)cc1`: the growth inhibition in experiment [1] was 14.1%; in experiment [2], -23.7%; in experiment [3], 0.7%; in experiment [4] it was 9.5%; in experiment [5] it was -12%; in experiment [6] it was 13.5%.
Regarding `N/N=C1\CCCc2c1no[n+]2[O-]`, the growth inhibition in experiment [1] was 6.05%; in experiment [2], -4.05%; in experiment [3], -0.5%; in experiment [4], 4%; in experiment [5], -9.9%; in experiment [6] it was 3.2%.
`COc1cc(-c2oc3c(OC)c(OC)cc(O)c3c(=O)c2OC)ccc1O`: the growth inhibition is 11.7% in experiment [1]; -8.1% in experiment [2]; -8.7% in experiment [3]; -5.3% in experiment [4]; -9.05% in experiment [5]; -0.05% in experiment [6].
Take `CCCCNc1ncnc2c1cnn2-c1ccccc1`: the growth inhibition in experiment [1] is 7%; in experiment [2] it was -1%; in experiment [3] it was 3.2%; in experiment [4], -26.9%; in experiment [5] it was -4.75%; in experiment [6], 0%.
As for `N#CC1=C(N)CCC(C#N)(c2ccccc2)C1` (configuration not stated), the growth inhibition in experiment [1] was 2.4%; in experiment [2] it was 2%; in experiment [3] it was 22.4%; in experiment [4], 14.8%; in experiment [5] it was 22.8%; in experiment [6], 8.2%.
For `O=C1CSC(c2ccccc2F)N1c1ncccn1` (configuration not stated), the growth inhibition in experiment [1] was -3.2%; in experiment [2], -6.8%; in experiment [3] it was 0.75%; in experiment [4], -20.8%; in experiment [5] it was 8%; in experiment [6], -1.4%.
On to `Cn1c(N)nc2c1c(=O)[nH]c(=O)n2C`, for which the growth inhibition in experiment [1] was 12.6%; in experiment [2] it was -0.75%; in experiment [3] it was 5.25%; in experiment [4], 13.2%; in experiment [5] it was -19.4%; in experiment [6], 21.8%.
As for `O=C(O)c1cc2ccccc2c(N=Nc2cc(C(F)(F)F)ccc2Cl)c1O`, the growth inhibition in experiment [1] was -12.2%; in experiment [2], -9.65%; in experiment [3] it was -4.05%; in experiment [4] it was 5.4%; in experiment [5] it was -6.3%; in experiment [6] it was -13.1%.
Consider `CCCCCCC(=O)c1ccc2ccccc2c1O`, for which the growth inhibition is 1.6% in experiment [1]; -14.8% in experiment [2]; 0.55% in experiment [3]; -23.9% in experiment [4]; 8.8% in experiment [5]; -2.55% in experiment [6].
`O=CNC1(c2ccccc2)CCCCC1`: the growth inhibition is 2% in experiment [1]; -37% in experiment [2]; -12.2% in experiment [3]; 16.4% in experiment [4]; 4.6% in experiment [5]; 4.85% in experiment [6].
For `CCC(C)C(C)O` (configuration not stated), the growth inhibition in experiment [1] was -7.05%; in experiment [2] it was -53%; in experiment [3] it was 2.9%; in experiment [4], 14.5%; in experiment [5], -12.8%; in experiment [6], 0.1%.
In the case of `CC(Oc1ccc2ccccc2c1I)C(=O)O` (configuration not stated), the growth inhibition in experiment [1] was 27.9%; in experiment [2] it was 12.8%; in experiment [3], 37.8%; in experiment [4], 18.6%; in experiment [5], 57.4%; in experiment [6], 36.8%.
For `NNC(=O)C(=O)N/N=C1\CCCC1C(=O)CCC(=O)Nc1cccc(Cl)c1` (configuration not stated), the growth inhibition in experiment [1] was -35.5%; in experiment [2], -33.4%; in experiment [3], -32.3%; in experiment [4] it was -1.65%; in experiment [5] it was -24.1%; in experiment [6], -30.9%.
As for `CCN(CC)CCNc1cc(C)nc(/N=C(\N)Nc2ccc(Cl)cc2)n1`, the growth inhibition was 23.9% in experiment [1]; 1.05% in experiment [2]; 18.1% in experiment [3]; -14.8% in experiment [4]; 11.6% in experiment [5]; 30.8% in experiment [6].
Regarding `O=C(O)C(O)c1c[nH]c2ccccc12` (configuration not stated), the growth inhibition is -4.85% in experiment [1]; -2.3% in experiment [2]; -26.6% in experiment [3]; -1.25% in experiment [4]; -11.4% in experiment [5]; -29.3% in experiment [6].
For `CCC(C)C(N=C1N=CNC2=NC=NC12)C(=O)O` (configuration not stated), the growth inhibition in experiment [1] was 0.45%; in experiment [2], -27.8%; in experiment [3], -2.6%; in experiment [4], 6.5%; in experiment [5], -10.6%; in experiment [6] it was -4.1%.
Regarding `COc1ccc2cc(C(=O)CCC(=O)O)ccc2c1`, the growth inhibition in experiment [1] is 2.7%; in experiment [2] it was -35%; in experiment [3], -16.4%; in experiment [4], -21.3%; in experiment [5], -38.5%; in experiment [6] it was 0.25%.
As to `CCCCCCCCCSc1nc2ccc(N=Cc3ccccc3O)cc2s1`, the growth inhibition in experiment [1] is -2.85%; in experiment [2], -6.8%; in experiment [3] it was -23.5%; in experiment [4], -10.1%; in experiment [5] it was 1.3%; in experiment [6] it was -40.6%.
In the case of `Cc1ccc(-c2c3nc(c(-c4ccc(C)cc4)c4ccc([nH]4)c(-c4ccc(OCC5COC(C)(C)O5)cc4)c4nc(c(-c5ccc(C)cc5)c5ccc2[nH]5)C=C4)C=C3)cc1` (configuration not stated), the growth inhibition in experiment [1] was -58.3%; in experiment [2] it was -32.9%; in experiment [3] it was -50.3%; in experiment [4], -23.9%; in experiment [5] it was -40.5%; in experiment [6] it was -66.7%.
On to `c1ccc(-c2oc3ccccc3c2-c2ccc(OCCN3CCCC3)cc2)cc1`, for which the growth inhibition was 99.5% (active) in experiment [1]; 99.6% (active) in experiment [2]; 99.7% (active) in experiment [3]; 99.3% (active) in experiment [4]; 99.3% (active) in experiment [5]; 99.5% (active) in experiment [6].
`Nc1[nH]c(=S)[nH]c(=S)c1N`: the growth inhibition in experiment [1] is -30.6%; in experiment [2] it was -8.6%; in experiment [3], -15.2%; in experiment [4], -44.8%; in experiment [5] it was -15.3%; in experiment [6] it was -25.4%.
In the case of `CN(c1ccc(Cl)cc1)S(=O)(=O)c1ccc([N+](=O)[O-])cc1`, the growth inhibition in experiment [1] is -13.2%; in experiment [2], -23.5%; in experiment [3], 23.4%; in experiment [4], 32.4%; in experiment [5] it was 38%; in experiment [6], -5.9%.
As to `[O-][n+]1ccncc1Cl`, the growth inhibition was -1.15% in experiment [1]; -0.65% in experiment [2]; -2.75% in experiment [3]; 0.55% in experiment [4]; 18.6% in experiment [5]; 7.05% in experiment [6].
With `O=c1cc(CNC2CC3CCC2C3)[nH]c(=O)[nH]1` (configuration not stated), the growth inhibition in experiment [1] is 7.35%; in experiment [2], -1.2%; in experiment [3] it was -4.25%; in experiment [4], -3.45%; in experiment [5] it was 0.2%; in experiment [6] it was -0.2%.
Turning to `CC1CC[P+](C)(c2ccccc2)c2ccccc21` (configuration not stated), the growth inhibition in experiment [1] was 26%; in experiment [2], 15.7%; in experiment [3], 1.6%; in experiment [4], -4.6%; in experiment [5], 2.75%; in experiment [6], 20.6%.
With `CC(c1ccccc1)N1COc2cc3c(cc2C1)OCN(C(C)c1ccccc1)C3` (configuration not stated), the growth inhibition in experiment [1] is -21.2%; in experiment [2], -2.95%; in experiment [3], -29.8%; in experiment [4], -11.8%; in experiment [5], -6.8%; in experiment [6] it was -17.4%.
For `CC1(C)C(OS(C)(=O)=O)C(C)(C)C1OS(C)(=O)=O` (configuration not stated), the growth inhibition was 3.75% in experiment [1]; -20.6% in experiment [2]; 13.7% in experiment [3]; 9.45% in experiment [4]; 8.4% in experiment [5]; -12.9% in experiment [6].
`Brc1c(-c2ccccc2)oc2nc3ccccc3nc12`: the growth inhibition in experiment [1] is 17.2%; in experiment [2], 0.2%; in experiment [3], 0.2%; in experiment [4], 7.45%; in experiment [5] it was 12.6%; in experiment [6], 3.8%.
With `C=CCOC(=O)C1(O)c2ccccc2NC(=S)N1CC=C` (configuration not stated), the growth inhibition in experiment [1] was 1.35%; in experiment [2] it was 7.4%; in experiment [3] it was 5.2%; in experiment [4], 6.9%; in experiment [5], 10.3%; in experiment [6], -0.8%.
As for `Cc1cc(C)c(C(C)(C)O)c(C)c1`, the growth inhibition was 8.45% in experiment [1]; 0% in experiment [2]; 3.9% in experiment [3]; 22.4% in experiment [4]; -1.65% in experiment [5]; 1.1% in experiment [6].
`NC(=O)N/N=C/c1cccc(O)c1O`: the growth inhibition in experiment [1] was 6%; in experiment [2], -6.2%; in experiment [3], -24.7%; in experiment [4], -10.2%; in experiment [5] it was -2.9%; in experiment [6], 5.75%.
For the compound `CC(C)(CCC(=O)O)CCC(=O)O`, the growth inhibition in experiment [1] was 16.3%; in experiment [2], 17.6%; in experiment [3], 15.8%; in experiment [4], -6.05%; in experiment [5] it was -4%; in experiment [6], 36%.
Turning to `CCC(=O)Nc1nc2c(ncn2C2OC(COC(=O)CC)C(OC(=O)CC)C2OC(=O)CC)c(=O)[nH]1` (configuration not stated), the growth inhibition in experiment [1] was -11.6%; in experiment [2], 5.2%; in experiment [3], 18.5%; in experiment [4], 6.25%; in experiment [5] it was 6.8%; in experiment [6] it was -7.3%.
As for `CN(/N=C/c1ccc(O)c(/C=N/N(C)c2ccccn2)n1)c1ccccn1`, the growth inhibition is -9.45% in experiment [1]; 8% in experiment [2]; -3.35% in experiment [3]; -11.9% in experiment [4]; -2.7% in experiment [5]; 8.3% in experiment [6].
